ChEMBL document CHEMBL2218924, “A broad activity screen in support of a chemogenomic map for kinase signalling research and drug discovery” (Biochem J, 2013)

target: Death-associated protein kinase 1 (Homo sapiens) (UniProt P53355); conditions: at 1 µM
Sequence (P53355 whole entry, looked up): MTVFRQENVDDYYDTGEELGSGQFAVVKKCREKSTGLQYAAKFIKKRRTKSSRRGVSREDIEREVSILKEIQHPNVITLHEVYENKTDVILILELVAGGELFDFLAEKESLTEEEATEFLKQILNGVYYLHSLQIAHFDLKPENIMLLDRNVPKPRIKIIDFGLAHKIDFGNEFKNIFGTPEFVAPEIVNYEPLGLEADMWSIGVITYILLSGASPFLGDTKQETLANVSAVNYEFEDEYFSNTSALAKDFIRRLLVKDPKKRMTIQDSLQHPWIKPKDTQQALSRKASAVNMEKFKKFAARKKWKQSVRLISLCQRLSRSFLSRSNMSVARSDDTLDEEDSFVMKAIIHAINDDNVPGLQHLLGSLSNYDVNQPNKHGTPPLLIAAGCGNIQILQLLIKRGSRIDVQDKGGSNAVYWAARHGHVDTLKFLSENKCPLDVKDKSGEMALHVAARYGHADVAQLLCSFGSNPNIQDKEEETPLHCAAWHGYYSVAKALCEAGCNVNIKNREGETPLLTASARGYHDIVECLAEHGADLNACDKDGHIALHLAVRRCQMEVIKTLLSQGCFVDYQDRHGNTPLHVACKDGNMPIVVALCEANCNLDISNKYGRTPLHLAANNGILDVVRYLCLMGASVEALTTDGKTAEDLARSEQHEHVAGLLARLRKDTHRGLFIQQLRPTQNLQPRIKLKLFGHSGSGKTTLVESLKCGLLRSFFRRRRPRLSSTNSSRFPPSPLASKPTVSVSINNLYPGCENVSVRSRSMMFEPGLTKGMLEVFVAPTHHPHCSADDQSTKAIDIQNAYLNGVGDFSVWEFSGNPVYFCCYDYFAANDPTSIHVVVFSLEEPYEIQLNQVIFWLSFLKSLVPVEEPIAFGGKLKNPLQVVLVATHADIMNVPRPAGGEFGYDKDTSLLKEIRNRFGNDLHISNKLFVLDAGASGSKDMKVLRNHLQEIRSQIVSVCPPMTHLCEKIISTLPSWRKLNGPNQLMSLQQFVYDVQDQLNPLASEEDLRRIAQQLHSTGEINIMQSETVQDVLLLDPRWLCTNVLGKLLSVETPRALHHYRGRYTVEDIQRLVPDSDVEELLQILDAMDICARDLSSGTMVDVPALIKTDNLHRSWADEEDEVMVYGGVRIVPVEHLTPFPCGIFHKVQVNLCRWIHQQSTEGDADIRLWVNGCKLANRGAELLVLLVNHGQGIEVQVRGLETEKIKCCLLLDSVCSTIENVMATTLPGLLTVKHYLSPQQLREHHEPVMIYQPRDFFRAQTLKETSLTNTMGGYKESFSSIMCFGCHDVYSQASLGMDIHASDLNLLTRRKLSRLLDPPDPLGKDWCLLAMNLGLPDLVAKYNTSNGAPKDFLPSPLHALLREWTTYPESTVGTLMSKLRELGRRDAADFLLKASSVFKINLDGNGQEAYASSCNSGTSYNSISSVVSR

SMILES	residual activity [%]
CCOC(=O)c1c(C)[nH]c(/C=C2\C(=O)Nc3ccccc32)c1C	83
O=C1NC(=O)c2cc(Nc3ccc(F)cc3)c(Nc3ccc(F)cc3)cc21	87
O=C(CCCc1ccc(-c2ccccc2F)cc1)Nc1ccc(O)cc1	95
O=c1cc(-c2cccc3c2Sc2ccccc2S3)oc(N2CCOCC2)c1	91
CCN1/C(=C/C(C)=O)Sc2ccc(OC)cc21	81
N#C/C(=C(\N)Sc1ccc(N)cc1)c1ccccc1C(F)(F)F	84
c1ccc(-c2n[nH]c3c2oc2ccccc23)cc1	94
O=C1NC(=O)/C(=C/c2ccc3c(c2)OC(F)(F)O3)S1	98
COc1ccc(-c2cnc3c(-c4ccsc4)cnn3c2)cc1	97
NC(=O)c1ccc2[nH]c(-c3ccc(Oc4ccc(Cl)cc4)cc3)nc2c1	93
COc1ccc(CNc2nc(N(CCO)CCO)nc3c2ncn3C(C)C)cc1	93
CC(C)c1nn(-c2c(Cl)cccc2Cl)c2nc(Cc3ccc(OCCO)cc3)[nH]c(=O)c12	94
O=c1c2ccccc2[nH]c(=S)n1CCN1CCC(=C(c2ccc(F)cc2)c2ccc(F)cc2)CC1	106
CO[C@H]1[C@@H](OC)C[C@H](C)[C@@H](OC)C2=CC(=O)C=C(NC(=O)/C(C)=C/C=C/[C@H](OC)[C@@H](OC(N)=O)/C(C)=C/[C@@H]1C)C2=O	96
O=c1cc(N2CCNCC2)oc2c(-c3ccccc3)cccc12	96
O=c1cc(N2CCOCC2)oc2c1ccc1ccccc12	90
COc1ccc(S(=O)(=O)N(CCO)c2ccccc2CN(C)C/C=C/c2ccc(Cl)cc2)cc1	86
O=C(O)c1ccc2c3c1cccc3c(=O)n1c3ccccc3nc21	79
COc1ccc(C(=O)Nc2sc3c(c2C(N)=O)CCCC3)cc1OC	93
Cc1cc(Nc2nc(-c3ccccc3)nc3ccccc23)n[nH]1	59
CN(C)S(=O)(=O)c1ccc2c(c1)/C(=C/c1cc3c([nH]1)CCCC3)C(=O)N2	90
CO[C@H]1C[C@@H]2CC[C@@H](C)[C@@](O)(O2)C(=O)C(=O)N2CCCC[C@H]2C(=O)O[C@H]([C@H](C)C[C@@H]2CC[C@@H](O)[C@H](OC)C2)CC(=O)[C@H](C)/C=C(\C)[C@@H](O)[C@@H](OC)C(=O)[C@H](C)C[C@H](C)/C=C/C=C/C=C/1C	95
O=C1Nc2ccccc2/C1=C1/Nc2ccccc2/C1=N\OCCC(O)CO (stereo not given)	81
Oc1cccc(-c2nc(N3CCOCC3)c3oc4ncccc4c3n2)c1	99
CCN(CC)CCNC(=O)c1c(C)[nH]c(/C=C2\C(=O)Nc3ccc(Cl)cc32)c1C	75
CCC(=O)Nc1ccc2ncnc(Nc3cccc(Br)c3)c2c1	80
C[C@@H](N)[C@H]1CC[C@H](C(=O)Nc2ccncc2)CC1	102
Nc1ccc2ncnc(NCCc3ccc(Oc4ccccc4)cc3)c2c1	94
COc1cc2ncnc(Nc3ccc(O)c(Br)c3)c2cc1OC	88
O=C(Nc1cccc(Nc2cc(Nc3cccc(C(F)(F)F)c3)ncn2)c1)C1CC1	109
